Source: PubChem BioAssay (The Scripps Research Institute Molecular Screening Center)
PPARg SRC-2 ag: agonists of SRC-2 recruitment by human PPARgamma; PPARgamma LBD-SRC-2 recruitment, biochemical; AID 1032; activation, % at 8 µM; 200,000 tested, 0.34% active; P37231;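 note: 0% = vehicle and 100% = reference agonist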
SRC3 TRFRET art: flags TR-FRET format artefacts in PPARgamma SRC-3 recruitment agonist screen | 99,000 tested, 0.39% active | AID 1048 | TR-FRET artefact counter-screen, PPARgamma/SRC-3 format; hits give high values | TR-FRET ratio at 8 µM; in the data active = TR-FRET ratio above about 2000
SRC2 TRFRET art: TR-FRET artefact, counter-screen to PPARgamma/SRC-2 agonist assay. AID 1049. 200,000 tested, 0.4% active. hits give high values. TR-FRET ratio at 8 µM; in the data active = TR-FRET ratio above about 2000
SRC1 TRFRET art: flags TR-FRET format artefacts in PPARgamma SRC-1 recruitment agonist screen; TR-FRET detection artefact counter-screen, emission ratio; hits give high values; TR-FRET ratio at 8 µM; 99,000 tested, 0.34% active; AID 1051; in the data active = TR-FRET ratio above about 2300
PPARg SRC-1 ag: agonists of human PPARgamma SRC-1 coactivator recruitment. P37231. PPARgamma-SRC-1 coactivator recruitment biochemical assay. activation, % at 8 µM. 200,000 tested, 0.41% active; in the data active = activation above about 19%;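 note: 0% = DMSO and 100% = reference agonist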
PPARg SRC3 recr: agonists of human PPARgamma SRC-3 coactivator recruitment; P37231; biochemical PPARgamma/SRC-3 coactivator recruitment assay; activation, % at 8 µM; 200,000 tested, 0.26% active; in the data active = activation above about 23%;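 note: 0% = DMSO and 100% = reference agonist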
PPARg SRC2 conf: confirmation of agonists of SRC-2 recruitment by human PPARgamma; 790 tested, 52% active; AID 1297; shares compounds with PPARg SRC3 recr; activation, % at 8 µM; biochemical SRC-2 recruitment by PPARgamma;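 note: 0% = vehicle alone and 100% = reference agonist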
PPARg SRC1 conf: human PPARgamma SRC-1 recruitment agonism, confirmation; shares compounds with PPARg SRC3 recr; PPARgamma–SRC-1 coactivator recruitment biochemical assay; activation, % at 8 µM; 790 tested, 43% active; in the data active = activation above about 20%;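 note: 0% = vehicle wells and 100% = reference agonist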
PPARg SRC3 ag: human PPARgamma SRC-3 recruitment agonism, confirmation; shares compounds with PPARg SRC3 recr; biochemical PPARgamma-SRC-3 coactivator recruitment, agonist mode; activation, % at 8 µM; 790 tested, 29% active; in the data active = activation above about 24%;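 note: 0% = vehicle wells and 100% = reference agonist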
The depositor's hits bear a star. Shown are actives, neighbours in structure and some others; about 0.9% of the full set was active somewhere. Cut-off read from the data, not from the text of the source, unless noted: active = activation above about 22%; inactive = the rest.

Results for C=CCNC(=S)NNC(=O)c1ccc(=O)n(Cc2ccc(Cl)cc2Cl)c1 ?
PPARg SRC-2 ag: 1; SRC3 TRFRET art: 1621; SRC2 TRFRET art: 1605; SRC1 TRFRET art: 1846; PPARg SRC-1 ag: 14; PPARg SRC3 recr: 31*; PPARg SRC2 conf: 8; PPARg SRC1 conf: 10; PPARg SRC3 ag: 19

What do the screens show for `O=C(NCC1CCCO1)c1cccc(S(=O)(=O)NCc2ccccc2)c1` (stereo not given)?
PPARg SRC-2 ag: 1; SRC3 TRFRET art: 1762; SRC2 TRFRET art: 1499; SRC1 TRFRET art: 1790; PPARg SRC-1 ag: -2; PPARg SRC3 recr: -5

What do the screens show for `Cc1ccc(-c2nc3ccsc3c(=O)[nH]2)cc1`?
PPARg SRC-2 ag: -4; SRC3 TRFRET art: 1573; SRC2 TRFRET art: 1382; SRC1 TRFRET art: 1798; PPARg SRC-1 ag: 7; PPARg SRC3 recr: 3

What do the screens show for `COc1ccc(C(Nc2ccc(S(=O)(=O)NCC3CCCO3)cc2)C(=O)NC(C)(C)C)cc1OC` (stereo not given)?
PPARg SRC-2 ag: 3; SRC3 TRFRET art: 1680; SRC2 TRFRET art: 1680; SRC1 TRFRET art: 1866; PPARg SRC-1 ag: 0; PPARg SRC3 recr: 4

What do the screens show for `Cc1ccc(-c2csc3nc[nH]c(=S)c23)cc1C`?
PPARg SRC-2 ag: -5; SRC3 TRFRET art: 1542; SRC2 TRFRET art: 1562; SRC1 TRFRET art: 1687; PPARg SRC-1 ag: -5; PPARg SRC3 recr: 2

How did O=C1C=C(c2cccs2)CC(c2cccs2)C1n1cnc([N+](=O)[O-])c1 (stereo not given) do in these assays?
PPARg SRC-2 ag: 20; SRC2 TRFRET art: 1790; PPARg SRC-1 ag: 12; PPARg SRC3 recr: 26*; PPARg SRC2 conf: 18; PPARg SRC1 conf: 20*; PPARg SRC3 ag: 12

How did Cn1c(=Nc2ccc(N3CCOCC3)cc2)ccc2ccccc21 do in these assays?
PPARg SRC-2 ag: -5; SRC2 TRFRET art: 1413; PPARg SRC-1 ag: -3; PPARg SRC3 recr: -6

Results for C/C=C/C=N/NC(=O)CN(c1ccc(Br)cc1)S(=O)(=O)c1ccccc1 ?
PPARg SRC-2 ag: 12; SRC3 TRFRET art: 1695; SRC2 TRFRET art: 1492; SRC1 TRFRET art: 1848; PPARg SRC-1 ag: -4; PPARg SRC3 recr: 3

How did S=c1[nH]c(-c2ccccc2)cn1/N=C/c1ccc(Br)cc1 do in these assays?
PPARg SRC-2 ag: 13; SRC3 TRFRET art: 1662; SRC2 TRFRET art: 1402; SRC1 TRFRET art: 1927; PPARg SRC-1 ag: 30*; PPARg SRC3 recr: 26*; PPARg SRC2 conf: 12; PPARg SRC1 conf: 16; PPARg SRC3 ag: 15

What do the screens show for `CC(C)(C)c1cc[n+](CC(=O)Nc2cc(C(F)(F)F)ccc2N2CCOCC2)cc1`?
PPARg SRC-2 ag: -3; SRC3 TRFRET art: 1552; SRC2 TRFRET art: 1622; SRC1 TRFRET art: 1471; PPARg SRC-1 ag: -1; PPARg SRC3 recr: 1

Results for CCOC(=O)c1cc(-c2ccc(N)cc2)sc1N ?
PPARg SRC-2 ag: 28*; SRC2 TRFRET art: 1795; PPARg SRC-1 ag: 16; PPARg SRC3 recr: 16; PPARg SRC2 conf: 11; PPARg SRC1 conf: 8; PPARg SRC3 ag: 6

How did CN(C)/C=C/c1oc2ccc(O)cc2c1[N+](=O)[O-] do in these assays?
PPARg SRC-2 ag: 24*; SRC3 TRFRET art: 1948; SRC2 TRFRET art: 1792; SRC1 TRFRET art: 2270; PPARg SRC-1 ag: 19; PPARg SRC3 recr: 18; PPARg SRC2 conf: 14; PPARg SRC1 conf: 14; PPARg SRC3 ag: 14

How did Cc1cc(-c2ccc(Cl)cc2)c(C#N)c(N)n1 do in these assays?
PPARg SRC-2 ag: 12; SRC2 TRFRET art: 1825; PPARg SRC-1 ag: 19*; PPARg SRC3 recr: 19; PPARg SRC2 conf: 3; PPARg SRC1 conf: 1; PPARg SRC3 ag: 0

What do the screens show for `Cc1ccc(Cl)cc1-c1ccc(C=Nc2ccc(N3CCOCC3)cc2)o1`?
PPARg SRC-2 ag: 37*; SRC3 TRFRET art: 2494*; SRC2 TRFRET art: 2256*; SRC1 TRFRET art: 2713*; PPARg SRC-1 ag: 33*; PPARg SRC3 recr: 27*; PPARg SRC2 conf: 47*; PPARg SRC1 conf: 34*; PPARg SRC3 ag: 28*
